Results from PubChem BioAssay AID1159580 (chemical genetic matrix, 2015).
Several values for one entry are separate records, joined by “and”; a condition that tells them apart may be missing. Identical values can stand only once. Screen size: about 5,500 compounds; about 2,000 (36%) were called active. About 18% were inconclusive and are not listed. Rule as the data show it: active = normalized growth mostly below about 0.91 (no sharp cut-off); inconclusive = no clear call, values can overlap the other calls; inactive = mostly above about 0.92. The list shows a part of the results.

Assay: chemical genetic growth profiling, strain panel (AID 1159580);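 also: tested at 20 µM; growth read once vehicle control cultures reached saturation at 30 °C; 1 = growth at the plate median or of vehicle wells; lower values mean less growth of the strain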
Conditions: S. cerevisiae deletion strains, growth OD

Measured: normalized growth

C1N2CN3CN1CN(C2)C3
inactive: locus YAL013W, strain DEP1, hits give low values 0.975 | locus YAL021C, strain ccr4, hits give low values 0.986 | locus YAL026C, strain drs2, hits give low values 1 | locus YAL030W, strain snc1, hits give low values 0.993 | locus YBL061C, strain skt5, hits give low values 0.991 | locus YBR009C, strain hhf1, hits give low values 1.03 | locus YBR021W, strain FUR4, hits give low values 1.06 | locus YBR023C, strain chs3, hits give low values 0.984 | locus YBR171W, strain sec66, hits give low values 0.991 | locus YBR229C, strain ROT2, hits give low values 0.949 | locus YBR231C, strain swc5, hits give low values 1 | locus YBR279W, strain paf1, hits give low values 0.985 | locus YCL011C, strain gbp2, hits give low values 0.986 | locus YCL016C, strain dcc1, hits give low values 0.961 | locus YCL029C, strain bik1, hits give low values 0.977 | locus YCL061C, strain MRC1, hits give low values 0.987 | locus YCL069W, strain vba3, hits give low values 1 | locus YCR088W, strain abp1, hits give low values 0.982 | locus YDL005C, strain med2, hits give low values 0.999 | locus YDL035C, strain GPR1, hits give low values 0.989 | locus YDL040C, strain nat1, hits give low values 0.996 | locus YDL074C, strain BRE1, hits give low values 0.972 | locus YDL101C, strain DUN1, hits give low values 0.955 | locus YDL134C, strain PPH21, hits give low values 0.983 | locus YDL185W, strain tfp1, hits give low values 0.951 | locus YDL192W, strain arf1, hits give low values 0.972 | locus YDR001C, strain nth1, hits give low values 0.994 | locus YDR069C, strain doa4, hits give low values 1.03 | locus YDR101C, strain arx1, hits give low values 0.977 | locus YDR137W, strain rgp1, hits give low values 0.985 | locus YDR150W, strain NUM1, hits give low values 0.972 | locus YDR159W, strain sac3, hits give low values 1.04 | locus YDR162C, strain NBP2, hits give low values 0.954 | locus YDR195W, strain ref2 1.01 | locus YDR297W, strain sur2, hits give low values 0.986 | locus YDR318W, strain mcm21, hits give low values 0.98 | locus YDR334W, strain swr1, hits give low values 0.974 | locus YDR335W, strain msn5, hits give low values 0.997 | locus YDR388W, hits give low values 0.976 | locus YDR392W, strain spt3, hits give low values 0.923 | locus YDR502C, strain sam2, hits give low values 0.966 | locus YEL003W, strain gim4, hits give low values 1 | locus YEL037C, strain rad23, hits give low values 0.982 | locus YEL061C, strain CIN8 (second series), hits give low values 0.978 | locus YEL061C, strain CIN8, hits give low values 0.983 | locus YER015W, strain faa2, hits give low values 0.988 | locus YER016W, strain bim1, hits give low values 0.999 | locus YER110C, hits give low values 0.975 | locus YER111C, strain swi4, hits give low values 0.978 | locus YER155C, strain BEM2 (second series), hits give low values 0.991 | locus YER155C, strain BEM2, hits give low values 0.982 | locus YER167W, strain BCK2, hits give low values 0.984 | locus YFR010W, strain ubp6, hits give low values 0.988 | locus YGL078C, strain dbp3, hits give low values 0.942 | locus YGL086W, strain mad1, hits give low values 0.991 | locus YGL167C, strain pmr1, hits give low values 0.992 | locus YGL173C, strain kem1, hits give low values 0.994 | locus YGL227W, strain vid30, hits give low values 1 | locus YGL240W, strain doc1, hits give low values 0.999 | locus YGL248W, strain PDE1, hits give low values 0.973 | locus YGL253W, strain hxk2, hits give low values 0.998 | locus YGR078C, strain PAC10, hits give low values 0.973 | locus YGR135W, strain pre9, hits give low values 0.934 | locus YGR229C, strain SMI1, hits give low values 0.966 | locus YGR252W, strain gcn5, hits give low values 1.12 | locus YHR013C, strain ard1, hits give low values 0.95 | locus YHR027C, strain rpn1, hits give low values 0.99 | locus YHR030C, strain SLT2, hits give low values 0.99 and 0.968 | locus YHR079C, strain IRE1 (second series), hits give low values 0.974 | locus YHR079C, strain IRE1, hits give low values 0.929 | locus YHR094C, strain hxt1, hits give low values 0.976 | locus YHR129C, strain ARP1, hits give low values 0.978 | locus YHR142W, strain chs7, hits give low values 0.973 | locus YHR200W, strain rpn10, hits give low values 0.975 | locus YIL066C, strain RNR3, hits give low values 0.984 | locus YIL073C, strain SPO22, hits give low values 0.895 | locus YIL125W, strain kgd1, hits give low values 0.979 | locus YIR030C, strain dcg1, hits give low values 0.976 | locus YJL092W, strain hpr5, hits give low values 0.982 | locus YJL095W, strain BCK1 (second series), hits give low values 0.986 | locus YJL095W, strain BCK1, hits give low values 0.988 and 0.948 | locus YJL115W, strain asf1, hits give low values 0.985 | locus YJL129C, strain trk1, hits give low values 0.979 | locus YJL134W, strain LCB3, hits give low values 0.98 | locus YJL154C, strain vps35, hits give low values 0.991 | locus YJL164C, strain tpk1, hits give low values 0.99 | locus YJL166W, strain qcr8, hits give low values 0.964 | locus YJL168C, strain set2, hits give low values 0.985 | locus YJL187C, strain SWE1 (second series), hits give low values 0.975 | locus YJL187C, strain SWE1, hits give low values 0.988 | locus YJR043C, strain POL32, hits give low values 0.997 | locus YJR066W, strain TOR1, hits give low values 0.987
